# HTT cytoprotect = protects HTT-Q103 PC12 cells, measured by ATP | PC12 HTT-Q103 induced, cytoprotection, ATP luminescence, 40 h | Potency, µM (highest dose often 56.4 µM), inactives show cytoprotection (ATP increase), usual class: activators | 230,000 tested, 0.14% active | AID 1471; note: potency is the fitted concentration of half-maximal effect; % of control where 0% means no effect; nearly all actives have a fitted effect of over 45% in size
#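 Readout: ATPlite luminescence (ATP level). Model: stable PC12, inducible Htt exon1 Q103-GFP. Inducer: tebufenozide, 100 nM final. Compounds: dose series. No G418 in medium.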
# RGS12 GoLoco inh-1 = inhibitors of human Gai1-RGS12 GoLoco interaction (red fluorophore); P63096; Gai1:RGS12 GoLoco peptide FP, rhodamine, 10 min; 230,000 tested, 0.44% active; Potency, µM (series often up to 61.6 µM), for inactives: at the highest dose activity, negative = inhibition, most hits filed as inhibitors; active = well fitted inhibition curve with a large enough effect, not every such curve was filed as active; inactive = no such curve, though single readings can be large or run the other way; note: potency is the fitted concentration of half-maximal effect; % is set by controls: 0 for no effect and ±100 for the full control effect; nearly all actives have a fitted effect of over 30% in size
# Target sequence (P63096 whole entry, looked up): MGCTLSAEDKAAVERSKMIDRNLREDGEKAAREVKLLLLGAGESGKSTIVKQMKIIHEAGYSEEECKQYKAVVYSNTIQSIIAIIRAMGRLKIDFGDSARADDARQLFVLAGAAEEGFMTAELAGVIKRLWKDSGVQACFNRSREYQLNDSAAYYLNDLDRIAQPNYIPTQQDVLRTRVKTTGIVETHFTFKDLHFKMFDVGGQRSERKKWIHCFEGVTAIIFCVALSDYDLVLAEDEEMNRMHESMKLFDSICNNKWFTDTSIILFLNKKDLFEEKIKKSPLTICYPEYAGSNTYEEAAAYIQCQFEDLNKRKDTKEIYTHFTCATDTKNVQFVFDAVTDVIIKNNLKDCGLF
# PNC inhibitor = inhibitors of perinucleolar compartment assembly | activity change (PNC), negative = inhibition, % at 10 µM | PC3M PTB-GFP, PNC prevalence imaging, 16 h; stronger effect = lower value | AID 2417 | 140,000 tested, 3.1% active;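 active = readout at or below -70, meaning at least 70% loss of cells showing the perinucleolar compartment, a nuclear body marking cancer cells; inconclusive = readout between -30 and a set limit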;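 note: plate controls were DMSO wells for no effect and camptothecin positive control wells for full effect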
#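 Compounds are pinned in duplicate onto adhered PC3M cells stably expressing GFP-tagged PTB and incubated 16 h at 37 C. Cells are then fixed, nuclei stained with Hoechst, and PNC-positive cells counted.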
# ALDH1A1 inh = inhibitors of human aldehyde dehydrogenase 1A1. AID 1030. 220,000 tested, 7.3% active. P00352. Potency, µM (titrated, usually from 75.3 µM), inactives show at the top dose activity, negative = inhibition, most hits filed as inhibitors. Purified ALDH1A1, NADH fluorescence, propionaldehyde substrate; active = well fitted inhibition curve with a large enough effect, not every such curve was filed as active; inconclusive = small, poorly fitted or top-dose-only effect, or another doubt; inactive = no such curve, though single readings can be large or run the other way;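 note: potency is the fitted concentration of half-maximal effect; plate controls were no enzyme wells and a reference inhibitor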
# HPGD block = inhibitors of human 15-hydroxyprostaglandin dehydrogenase (HPGD) | AID 894 | Potency, µM, inactives show at the top dose activity change, negative = inhibition, most hits filed as inhibitors | 150,000 tested, 4.3% active | purified HPGD, NADH fluorescence kinetic, PGE2 substrate | P15428; active = well fitted inhibition curve with a large enough effect, not every such curve was filed as active; inconclusive = small, poorly fitted or top-dose-only effect, or another doubt; inactive = no such curve, though single readings can be large or run the other way; note: potency is the fitted concentration of half-maximal effect; % is set by controls: 0 for no effect and ±100 for the full control effect
# Target sequence (P15428 whole entry, looked up): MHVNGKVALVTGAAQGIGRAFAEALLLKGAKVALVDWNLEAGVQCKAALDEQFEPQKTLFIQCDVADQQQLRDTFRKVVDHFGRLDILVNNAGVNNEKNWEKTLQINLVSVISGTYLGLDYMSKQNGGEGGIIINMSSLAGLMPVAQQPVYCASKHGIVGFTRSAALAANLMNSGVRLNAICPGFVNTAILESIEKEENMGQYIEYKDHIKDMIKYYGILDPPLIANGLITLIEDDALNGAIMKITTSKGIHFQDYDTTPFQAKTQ
#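 20 nM HPGD preincubated 15 min at room temperature with compound in 50 mM Tris-HCl pH 8, 0.01% Tween 20. Started with 1 mM NAD+ and 30 uM prostaglandin E2; NADH fluorescence (360/450 nm) read 5 times over 30-s intervals, last minus first.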
# HttQ103 aggreg = mutant huntingtin aggregation inhibition; 220,000 tested, 1.1% active; PC12 HttQ103-GFP aggregates, Acumen cytometry, 40 h; Potency, µM (highest dose often 46.1 µM), for inactives: top-dose activity change, negative = inhibition, actives largely listed as inhibitors; note: potency is the fitted concentration of half-maximal effect; % is set by controls: 0 for no effect and ±100 for the full control effect; nearly all actives have a fitted effect of over 60% in size
#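 Aggregates are detected as GFP objects 1–25 µm with signal 6 STDEV over background in lysates of induced PC12 cells. These carry Huntingtin exon 1 with 103 glutamines fused to GFP under an ecdysone promoter; compounds titrated.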
# RGS12 GoLoco inh-2 = confirmation of human RGS12 GoLoco motif inhibitors | Potency, µM (highest dose often 57.1 µM), for the others: top-dose activity, negative = inhibition, most hits filed as inhibitors | shares compounds with RGS12 GoLoco inh-1 | Gai1/rhodamine-RGS12 GoLoco peptide fluorescence polarization | 110 tested, 50% active
# Starred values were filed as active, the others as inactive; ? = inconclusive; / = no result given; ! = not confirmed by another sample; [ ] = remark or other dose. Shown are actives, neighbours in structure and some others; about 11% of the full set was active somewhere. Unless noted, calls come from the whole dose curve; as a rule, active = well fitted curve in the direction sought with a large enough effect; inconclusive = small, poorly fitted or top-dose-only effect, or another doubt; inactive = no such curve, though single readings can be large; an effect the other way counts as inactive or inconclusive.
SMILES,HTT cytoprotect,RGS12 GoLoco inh-1,PNC inhibitor,ALDH1A1 inh,HPGD block,HttQ103 aggreg,RGS12 GoLoco inh-2
COc1cccc(C(=O)N/N=C/c2ccc(Oc3ccc([N+](=O)[O-])cn3)c(OC)c2)c1,4%[10 µM],-51%,?,?,-10%,-8%,18µM*
O=S(=O)(Nc1cccnc1)c1cccc2cccnc12,3%,/,/,/,/,/,/
C[n+]1cn(CC(O)COCc2ccccc2)c2ccccc21 (stereo not drawn),0%,16µM*,34,10%,-8%,2%,14µM*
COc1ccc(Oc2ncc3nc(C)c(=O)n(Cc4cccc(OC)c4)c3n2)cc1,-41%,10%,/,?,/,/,/
COc1ccc(OC)c(/C(C)=N/Nc2ccc(C(=O)O)cc2)c1,5%[10 µM],-2%,/,-13%,/,-5%[9.22 µM],/
Cc1[nH]c2ccccc2c1C(=O)CNc1nccs1,-12%[10 µM],-61%,?,?,-19%,-3%,6.3µM*
CCOc1ccc(N(CC(=O)NCCc2ccc(Cl)cc2)S(=O)(=O)c2c(C)[nH]c(=O)[nH]c2=O)cc1,-13%,-14%,/,2%,/,-20%,/
O=C1NCc2c1c1c3ccccc3[nH]c1c1[nH]c3ccccc3c21,/,/,/,/,/,/,7%
O=c1cc(-c2ccccc2)oc2cccc(O)c12,-6%[1.9 µM],1%,/,-5%,-10%,/,/
CCCCCCCCCCCCCCCC[n+]1cccc2ccccc21,-5%[10 µM],2.2µM*,7,-4%,-14%,7.9µM*,4.5µM*
CCCc1n(CC(O)COCC2CC=CCC2)c2ccccc2[n+]1C (stereo not drawn),3%[10 µM],-1%,/,3%,/,-8%[9.22 µM],14µM*
O=C(O)c1cc(NCc2cc(O)ccc2O)ccc1O,-86%,6.3µM*,/,?,/,/,2µM*
CS(=O)(=O)NC1c2cccc3cccc(c23)C1N1CCOCC1 (stereo not drawn),23%[10 µM],-9%,-14,?,-12%,7%,/
O=C(O)c1ccc(S(=O)(=O)c2ccc3c(c2)C(=O)N(Cc2ccco2)C3=O)cc1,-4%[0.074 µM],-15%,58,?,-19%,7%,/
COc1ccc(CCN(CC(=O)NC2CCCC2)C(=O)Cn2nnc(-c3ccc(C)o3)n2)cc1OC,5%[10 µM],-11%,/,2%,/,8%[9.22 µM],/
CCCCCCCCCCCCCCCC[n+]1ccc(C(N)=O)cc1,11%[10 µM],3.2µM*,-26,-3%,-2%,1%,?
Nc1ccc2nc3c(=O)n(CCc4ccccc4)c(=O)[nH]c3nc2c1,-10%[10 µM],18µM*,/,/,/,-13%[9.22 µM],13µM*
CN1C(=O)CCC1(O)c1ccccc1 (stereo not drawn),1%,8%,?,?,-2%,-13%,/
Nc1ccc2oc(-c3ccccc3Cl)cc(=O)c2c1O,/,-4%[88.7 µM],-26,1%,?,?,/
CC1c2ccccc2CN1CC1=NCCN1 (stereo not drawn),-36%,25µM*,/,-11%,/,/,?
C=C[C@@](C)(O)CC[C@H]1[C@]2(C)CCCC(C)(C)[C@H]2CC[C@]1(C)O,5%,/,/,/,/,/,/
CCCCn1c(=O)[nH]c2nc3cc(N)ccc3nc2c1=O,-5%[10 µM],13µM*,-27,?,-18%,27%,8.9µM*
Nc1ccc2nc3c(=O)n(C4CCCCC4)c(=O)[nH]c3nc2c1,14%[10 µM],25µM*,/,/,/,?,11µM*
COC(=O)[C@@H]1C[C@H]2CC[C@H](O)C[C@H]2N1Cc1ccc(N2CCOCC2)cc1,-11%,16%,/,-9%,-7%,/,/
CN1C(CC(=O)c2ccccc2)CCCC1CC(O)c1ccccc1 (stereo not drawn),-59%,22µM*!,-110*,-2%,-10%,1%,18%
SMILES,HTT cytoprotect,RGS12 GoLoco inh-1,PNC inhibitor,ALDH1A1 inh,HPGD block,HttQ103 aggreg,RGS12 GoLoco inh-2
CN1CCN(Cc2nc3ccccc3c(=O)n2CC#N)CC1,-40%,7%,/,2%,/,12%,/
Cc1ccccc1OCC(=O)OCC(=O)NCc1cccs1,9%[10 µM],5%,19,-3%,?,-21%,/
CCn1c(SCC(=O)N2CCN(c3cccc(Cl)c3)CC2)nc2ccccc2c1=O,17%[1.9 µM],8%,?,28µM*,-18%,-7%,8%
CC(Cc1ccccc1)N/C=C1\CC(=O)NC1=O (stereo not drawn),0%,4%,-28,5%,-11%,21%,/
COc1ccc(N2C(=O)/C(=C/c3ccc([N+](=O)[O-])cc3)N=C2C)c(OC)c1,-2%,38%,/,-12%,/,17%,/
COC(=O)C1(C(=O)OC)CC2=C[C@H](CC2=O)Cc2ccccc2[C@@H]1C[N+](=O)[O-],-40%,2%,/,-10%,-6%,/,/
CC(C)[C@@H](CC(=O)N[C@@H]1CCNC[C@H]1C(=O)N[C@H](CC(=O)N[C@@H](CCC(=O)O)CC(=O)O)Cc1c[nH]c2ccccc12)NC(=O)C[C@H](Cc1c[nH]c2ccccc12)NC(=O)[C@@H]1CNCC[C@H]1N,-3%,-5%,/,?,-4%,/,/
CCN(CC)S(=O)(=O)c1ccc2c(c1)nc(CCC(=O)O)n2CC,-21%,9%,/,6%,/,14%,/
Cc1cc2nc3c(=O)n(CCc4ccccc4)c(=O)[nH]c3nc2cc1N,-11%[10 µM],7.9µM*,/,/,/,-33%[9.22 µM],?
CCOC(=O)C1CCCN(C(=O)Cn2sc3nc(C)cc(C)c3c2=O)C1 (stereo not drawn),-59%,18µM*,?,?,?,?,?
C=CCn1c(=O)[nH]c2nc3cc(N=CN(C)C)c(C)cc3nc2c1=O,3%[10 µM],28µM*,/,/,/,10%[9.22 µM],28µM*
Cc1cc(C)nc(SCC(=O)Nc2ccc(N3CCOCC3)cc2)n1,-10%[0.074 µM],5µM*,?,1%,-3%,-17%,4.5µM*
O=C(O)c1ccc(COc2ccc(/C=N/NC(=O)c3cccs3)cc2)cc1,-9%,10µM*,-16,3%,-13%,24%,?
Cc1cnc(C(=O)N2CCCC(C(=O)c3cccc(OC(C)C)c3)C2)cn1 (stereo not drawn),10%[10 µM],10%,/,2%,/,-12%[9.22 µM],/
C=C(C)C1COc2cc3oc(=O)ccc3cc2O1 (stereo not drawn),-80%,-1%,/,?,?,/,/
Cc1cc2c(cc1C)[n+](C)cn2CC(O)COCc1ccccc1 (stereo not drawn),19%[10 µM],11µM*,-22,8%,-13%,-20%,22µM*
CCOC(=O)c1ccc(NC(=O)CSc2nccn2C)cc1,-14%[10 µM],10%,36,?,-25%,-4%,36%
Cc1ccccc1OCc1nnc(SCC(=O)Nc2ccc3c(c2)oc2ccccc23)n1C,-2%[10 µM],8%,?,14µM*,?,-8%,11%
CCCC(CCC)C(=O)Nc1ccc2c(c1)N(C(=O)CCN1CCN(C)CC1)c1ccccc1CC2,9%[10 µM],0%,/,3%,/,-5%[9.22 µM],/
